From the supplement of paper PMC4022240
± gives the standard deviation.

T1: HaloTag-ATRX ADD domain (163-292)
T1 chain: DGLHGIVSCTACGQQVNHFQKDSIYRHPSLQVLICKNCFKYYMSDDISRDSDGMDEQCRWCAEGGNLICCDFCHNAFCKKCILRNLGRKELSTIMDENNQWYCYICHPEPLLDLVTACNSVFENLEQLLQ


Target: T1, HaloTag-ATRX ADD domain (163-292)
Assay: peptide microarray binding signal (635 nm), min-max normalized on array (fraction of array maximum); higher = stronger binding
Settings: peptide region: Unmod H1 variant; binder concentration: 50 nM
Procedure, shortened: (§1)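 Binding signal is the mean intensity of triplicate spots, min-max scaled within each library. Histone 13-mer peptide–cellulose conjugates were spotted in triplicate on nitrocellulose with a Cy3 tracer and blocked overnight at 4°C. Probing lasted 1 h at 4°C, either with biotin-labelled HaloTag reader fusions (10 nM to 1 μM) and streptavidin-Alexa Fluor 647 or with rabbit histone antibodies (1:10,000 to 1:2,000) and anti-rabbit Alexa 647. An Axon GenePix 4000B read signal at 635 nm and misprints at 532 nm.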

Row | Binder | peptide microarray binding signal
1 | KAKPVKASKPKKA [Unmod H1 variant K A K P V K A S K P K K A] | 0.01229 ± 0.00011
2 | AKKKLAATPKKAK [Unmod H1 variant A K K K L A A T P K K A K] | 0.01188 ± 3e-05
3 | TENSTSAPAAKPK [Unmod H1 variant T E N S T S A P A A K P K] | 0.0132 ± 0.00019
4 | PKKSVAFKKTKKE [Unmod H1 variant P K K S V A F K K T K K E] | 0.0103 ± 0.00015
5 | AKPKRAKASKKST [Unmod H1 variant A K P K R A K A S K K S T] | 0.0106 ± 0.0005
6 | SHYKVGENADSQI [Unmod H1 variant S H Y K V G E N A D S Q I] | 0.00937 ± 0.00014
7 | TKKEIKKVATPKK [Unmod H1 variant T K K E I K K V A T P K K] | 0.0108 ± 0.00026
8 | SFRLAKSDEPKKS [Unmod H1 variant S F R L A K S D E P K K S] | 0.0196 ± 0.0052
9 | AEKNRAGSSRQSI [Unmod H1 variant A E K N R A G S S R Q S I] | 0.0112 ± 0.00071
10 | KKSTDHPKYSDMI [Unmod H1 variant K K S T D H P K Y S D M I] | 0.01 ± 7.3e-05

Same assay, conditions: peptide region: Unmod H1 variant; binder concentration: 500 nM

Row | Binder | peptide microarray binding signal
11 | KAKPVKASKPKKA [Unmod H1 variant K A K P V K A S K P K K A] | 0.00971 ± 0.00061
12 | AKKKLAATPKKAK [Unmod H1 variant A K K K L A A T P K K A K] | 0.0112 ± 0.00064
13 | TENSTSAPAAKPK [Unmod H1 variant T E N S T S A P A A K P K] | 0.0173 ± 0.002
14 | PKKSVAFKKTKKE [Unmod H1 variant P K K S V A F K K T K K E] | 0.00867 ± 0.00023
15 | AKPKRAKASKKST [Unmod H1 variant A K P K R A K A S K K S T] | 0.018 ± 0.00086
16 | SHYKVGENADSQI [Unmod H1 variant S H Y K V G E N A D S Q I] | 0.00671 ± 0.00048
17 | TKKEIKKVATPKK [Unmod H1 variant T K K E I K K V A T P K K] | 0.00952 ± 0.00026
18 | SFRLAKSDEPKKS [Unmod H1 variant S F R L A K S D E P K K S] | 0.0223 ± 0.001
19 | AEKNRAGSSRQSI [Unmod H1 variant A E K N R A G S S R Q S I] | 0.0179 ± 0.0034
20 | KKSTDHPKYSDMI [Unmod H1 variant K K S T D H P K Y S D M I] | 0.00895 ± 0.0005

Target: HaloTag-ING2 PHD (mouse Ing2 200-280)
Assay: as above
Settings: peptide region: Unmod H1 variant; binder concentration: 10 nM
Procedure, shortened: as §1

Row | Binder | peptide microarray binding signal
21 | KAKPVKASKPKKA [Unmod H1 variant K A K P V K A S K P K K A] | 0.00292 ± 7.4e-05
22 | AKKKLAATPKKAK [Unmod H1 variant A K K K L A A T P K K A K] | 0.00203 ± 2.1e-05
23 | TENSTSAPAAKPK [Unmod H1 variant T E N S T S A P A A K P K] | 0.005132 ± 2.5e-05
24 | PKKSVAFKKTKKE [Unmod H1 variant P K K S V A F K K T K K E] | 0.00203 ± 5.4e-05
25 | AKPKRAKASKKST [Unmod H1 variant A K P K R A K A S K K S T] | 0.00334 ± 4.8e-05
26 | SHYKVGENADSQI [Unmod H1 variant S H Y K V G E N A D S Q I] | 0.00197 ± 2.3e-05
27 | TKKEIKKVATPKK [Unmod H1 variant T K K E I K K V A T P K K] | 0.00185 ± 3.8e-05
28 | SFRLAKSDEPKKS [Unmod H1 variant S F R L A K S D E P K K S] | 0.00448 ± 0.00019
29 | AEKNRAGSSRQSI [Unmod H1 variant A E K N R A G S S R Q S I] | 0.00495 ± 0.00025
30 | KKSTDHPKYSDMI [Unmod H1 variant K K S T D H P K Y S D M I] | 0.00269 ± 3e-05

Same assay, conditions: peptide region: Unmod H1 variant; binder concentration: 100 nM

Row | Binder | peptide microarray binding signal
31 | KAKPVKASKPKKA [Unmod H1 variant K A K P V K A S K P K K A] | 0.00574 ± 0.00036
32 | AKKKLAATPKKAK [Unmod H1 variant A K K K L A A T P K K A K] | 0.00397 ± 0.00028
33 | TENSTSAPAAKPK [Unmod H1 variant T E N S T S A P A A K P K] | 0.00694 ± 0.00038
34 | PKKSVAFKKTKKE [Unmod H1 variant P K K S V A F K K T K K E] | 0.00298 ± 7.3e-05
35 | AKPKRAKASKKST [Unmod H1 variant A K P K R A K A S K K S T] | 0.00638 ± 0.0014
36 | SHYKVGENADSQI [Unmod H1 variant S H Y K V G E N A D S Q I] | 0.00298 ± 0.00012
37 | TKKEIKKVATPKK [Unmod H1 variant T K K E I K K V A T P K K] | 0.00482 ± 0.0004
38 | SFRLAKSDEPKKS [Unmod H1 variant S F R L A K S D E P K K S] | 0.0192 ± 0.0084
39 | AEKNRAGSSRQSI [Unmod H1 variant A E K N R A G S S R Q S I] | 0.00943 ± 0.0026
40 | KKSTDHPKYSDMI [Unmod H1 variant K K S T D H P K Y S D M I] | 0.00418 ± 0.00013

Target: anti-H3K4me3 antibody ab8580
Assay: as above
Settings: peptide region: Unmod H1 variant; binder concentration: 1:2,000 dilution
Procedure, shortened: as §1

Row | Binder | peptide microarray binding signal
41 | KAKPVKASKPKKA [Unmod H1 variant K A K P V K A S K P K K A] | 0.00051 ± 8.6e-06
42 | AKKKLAATPKKAK [Unmod H1 variant A K K K L A A T P K K A K] | 0.000415 ± 8.4e-06
43 | TENSTSAPAAKPK [Unmod H1 variant T E N S T S A P A A K P K] | 0.000906 ± 4.9e-05
44 | PKKSVAFKKTKKE [Unmod H1 variant P K K S V A F K K T K K E] | 0.000321 ± 6.7e-06
45 | AKPKRAKASKKST [Unmod H1 variant A K P K R A K A S K K S T] | 0.000378 ± 1.4e-05
46 | SHYKVGENADSQI [Unmod H1 variant S H Y K V G E N A D S Q I] | 0.000227 ± 4.2e-06
47 | TKKEIKKVATPKK [Unmod H1 variant T K K E I K K V A T P K K] | 0.000604 ± 3e-05
48 | SFRLAKSDEPKKS [Unmod H1 variant S F R L A K S D E P K K S] | 0.001 ± 0.00013
49 | AEKNRAGSSRQSI [Unmod H1 variant A E K N R A G S S R Q S I] | 0.000453 ± 4.1e-05
50 | KKSTDHPKYSDMI [Unmod H1 variant K K S T D H P K Y S D M I] | 0.000717 ± 7.3e-05

Same assay, conditions: peptide region: Unmod H1 variant; binder concentration: 1:10,000 dilution

Row | Binder | peptide microarray binding signal
51 | KAKPVKASKPKKA [Unmod H1 variant K A K P V K A S K P K K A] | 0.000685 ± 7.2e-06
52 | AKKKLAATPKKAK [Unmod H1 variant A K K K L A A T P K K A K] | 0.000799 ± 2.2e-05
53 | TENSTSAPAAKPK [Unmod H1 variant T E N S T S A P A A K P K] | 0.00188 ± 3.5e-05
54 | PKKSVAFKKTKKE [Unmod H1 variant P K K S V A F K K T K K E] | 0.000628 ± 6.7e-06
55 | AKPKRAKASKKST [Unmod H1 variant A K P K R A K A S K K S T] | 0.000913 ± 2.8e-05
56 | SHYKVGENADSQI [Unmod H1 variant S H Y K V G E N A D S Q I] | 0.000571
57 | TKKEIKKVATPKK [Unmod H1 variant T K K E I K K V A T P K K] | 0.000628 ± 6.7e-06
58 | SFRLAKSDEPKKS [Unmod H1 variant S F R L A K S D E P K K S] | 0.00154 ± 9.8e-05
59 | AEKNRAGSSRQSI [Unmod H1 variant A E K N R A G S S R Q S I] | 0.000913 ± 1.6e-05
60 | KKSTDHPKYSDMI [Unmod H1 variant K K S T D H P K Y S D M I] | 0.000856 ± 1.8e-05

Target: anti-H3K9me3 antibody ab8898
Assay: as above
Settings: peptide region: Unmod H1 variant; binder concentration: 1:2,000 dilution
Procedure, shortened: as §1

Row | Binder | peptide microarray binding signal
61 | KAKPVKASKPKKA [Unmod H1 variant K A K P V K A S K P K K A] | 0.000196 ± 2.1e-06
62 | AKKKLAATPKKAK [Unmod H1 variant A K K K L A A T P K K A K] | 0.000272
63 | TENSTSAPAAKPK [Unmod H1 variant T E N S T S A P A A K P K] | 0.00136 ± 1.7e-05
64 | PKKSVAFKKTKKE [Unmod H1 variant P K K S V A F K K T K K E] | 0.000423 ± 4.2e-05
65 | AKPKRAKASKKST [Unmod H1 variant A K P K R A K A S K K S T] | 0.000347 ± 7e-06
66 | SHYKVGENADSQI [Unmod H1 variant S H Y K V G E N A D S Q I] | 0.000181
67 | TKKEIKKVATPKK [Unmod H1 variant T K K E I K K V A T P K K] | 0.000121 ± 1.3e-06
68 | SFRLAKSDEPKKS [Unmod H1 variant S F R L A K S D E P K K S] | 0.000785 ± 0.00015
69 | AEKNRAGSSRQSI [Unmod H1 variant A E K N R A G S S R Q S I] | 0.000544 ± 1.5e-05
70 | KKSTDHPKYSDMI [Unmod H1 variant K K S T D H P K Y S D M I] | 0.000196 ± 2.1e-06

Same assay, conditions: peptide region: Unmod H1 variant; binder concentration: 1:10,000 dilution

Row | Binder | peptide microarray binding signal
71 | KAKPVKASKPKKA [Unmod H1 variant K A K P V K A S K P K K A] | 0.000692 ± 7.3e-06
72 | AKKKLAATPKKAK [Unmod H1 variant A K K K L A A T P K K A K] | 0.00098 ± 4.6e-05
73 | TENSTSAPAAKPK [Unmod H1 variant T E N S T S A P A A K P K] | 0.0015 ± 2.5e-05
74 | PKKSVAFKKTKKE [Unmod H1 variant P K K S V A F K K T K K E] | 0.000519 ± 5.6e-06
75 | AKPKRAKASKKST [Unmod H1 variant A K P K R A K A S K K S T] | 0.000634
76 | SHYKVGENADSQI [Unmod H1 variant S H Y K V G E N A D S Q I] | 0.000404 ± 4.4e-06
77 | TKKEIKKVATPKK [Unmod H1 variant T K K E I K K V A T P K K] | 0.000519 ± 5.6e-06
78 | SFRLAKSDEPKKS [Unmod H1 variant S F R L A K S D E P K K S] | 0.000923 ± 9.6e-06
79 | AEKNRAGSSRQSI [Unmod H1 variant A E K N R A G S S R Q S I] | 0.00219 ± 0.00045
80 | KKSTDHPKYSDMI [Unmod H1 variant K K S T D H P K Y S D M I] | 0.00075 ± 7.9e-06
